Laboratory results from PubChem BioAssay (NCI).
About 79,000 compounds went through this panel and 15% of them were active in at least one assay; those are over-represented in the sample as a whole. Unmarked numbers belong to inactive results. Calls of active or inactive are those of the source. Cut-off read from the data, not from the text of the source: active = growth inhibition above about 70%; inactive = the rest.

Assays:
[1] = NCI Yeast Anticancer Drug Screen. Data for the rad50 strain (AID 155);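 note: 0% = growth of vehicle-only cultures of the same strain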; settings: S. cerevisiae rad50 strain growth inhibition, hits give high values
Method in brief: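 Growth of the mutant yeast was measured after compound exposure and referenced to vehicle-treated cultures.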

[2] = NCI Yeast Anticancer Drug Screen. Data for the mec2-1 strain (AID 157); settings: S. cerevisiae mec2-1 strain, hits give high values
Method in brief: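 Each compound was tested on mec2-1 yeast, a strain altered in DNA damage repair or cell cycle control. Growth inhibition is reported relative to vehicle.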

[3] = NCI Yeast Anticancer Drug Screen. Data for the sgs1 mgt1 strain (AID 161);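 note: 0% = growth of cultures given vehicle only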; settings: S. cerevisiae sgs1 mgt1 strain, hits give high values
Method in brief: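 Test agents were incubated with a DNA-repair-mutant yeast strain. Growth was then read and compared against vehicle-treated controls.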

[4] = NCI Yeast Anticancer Drug Screen. Data for the cln2 rad14 strain (AID 165);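 note: 0% = growth equal to vehicle treated cultures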; settings: S. cerevisiae cln2 rad14 strain, hits give high values
Method in brief: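 Test compounds were added to cln2 rad14 yeast cultures; inhibition of growth was then determined by comparison with vehicle treatment.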

[5] = NCI Yeast Anticancer Drug Screen. Data for the bub3 strain (AID 167); settings: S. cerevisiae bub3 mutant strain, hits give high values
Method in brief: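 Whole-cell yeast assay. The mutant strain was incubated with compounds, and growth inhibition was determined by comparison with vehicle-treated cells.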

[6] = NCI Yeast Anticancer Drug Screen. Data for the mlh1 rad18 strain (AID 175); settings: S. cerevisiae mlh1 rad18 strain growth inhibition, hits give high values
Method in brief: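 Inhibition values reflect reduced growth of mutant yeast versus vehicle-treated controls following compound exposure; the mutations affect DNA damage repair.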

[7] = at 5.0 µM (retest, dose inferred, filed as 0.5)
[8] = at 50.0 µM (retest, dose inferred, filed as 5.0)

Structure (SMILES) | growth inhibition [1, 7] | growth inhibition [1, 8] | growth inhibition ([1]; at 50.0 µM) | growth inhibition [2, 7] | growth inhibition [2, 8] | growth inhibition ([2]; at 50.0 µM) | growth inhibition [3, 7] | growth inhibition [3, 8] | growth inhibition ([3]; at 50.0 µM) | growth inhibition [4, 7] | growth inhibition [4, 8] | growth inhibition ([4]; at 50.0 µM) | growth inhibition [5, 7] | growth inhibition [5, 8] | growth inhibition ([5]; at 50.0 µM) | growth inhibition [6, 7] | growth inhibition [6, 8] | growth inhibition ([6]; at 50.0 µM)
CCC(=O)C(C(=O)CC)c1c(OC(=O)c2ccccc2)ccc(O)c1C(=O)OC | -4% | 30% | 30.9% | -1% | 16% | 47.9% | 4% | 71% (active) | 71.4% (active) | -5% | -5% | -7.45% | -2% | -2% | 42.8% | -3% | 30% | 67%
COc1ccccc1C1C2=C(COC2=O)OC(C)(C)Oc2cc3c(cc21)OCO3 (stereo not given) | 22% | 96% (active) | 75.8% (active) | -13% | 96% (active) | 85.1% (active) | 16% | 96% (active) | 86.3% (active) | 35% | 95% (active) | 87.3% (active) | -22% | 97% (active) | 89.7% (active) | 15% | 96% (active) | 88% (active)
Oc1c(Br)ccc2cccnc12 | 26% | 99% (active) | 87.2% (active) | 23% | 99% (active) | 91.2% (active) | 4% | 99% (active) | 83.8% (active) | 0% | 98% (active) | 88.6% (active) | 1% | 99% (active) | 88.5% (active) | 1% | 98% (active) | 82.3% (active)
O=S(=O)(Sc1ccccc1)c1ccccc1 | 13% | 98% (active) | 79% (active) | 11% | 99% (active) | 99.1% (active) | 16% | 99% (active) | 99.3% (active) | 5% | 99% (active) | 97% (active) | 16% | 99% (active) | 97.3% (active) | 20% | 99% (active) | 99% (active)
COc1ccc(C(C)c2cc3c(cc2OC/C(C)=N/NC(N)=O)OCO3)cc1 (stereo not given) | 61% | 93% (active) | 74.4% (active) | 43% | 99% (active) | 71.6% (active) | 41% | 87% (active) | 82% (active) | 19% | 97% (active) | 19.6% | 58% | 99% (active) | 88.1% (active) | 61% | 96% (active) | 90.3% (active)
O=C(Nc1nc2ccc([N+](=O)[O-])cc2s1)C(=O)C(C1OC(=O)c2ccccc21)[N+](=O)[O-] (stereo not given) | 8% | 8% | 88.7% (active) | -7% | -7% | 87% (active) | 9% | 9% | 88.9% (active) | 13% | 13% | 67.6% | 4% | 4% | 84% (active) | 0% | 0% | 76% (active)
COC(=O)c1c(/C(=N/Nc2ccc([N+](=O)[O-])cc2)[N+](=O)[O-])ssc1=N | 14% | 37% | 21.1% | 0% | 44% | 24.9% | 13% | 60% | 27.6% | 6% | 23% | 27.9% | 6% | 40% | 24.9% | 15% | 54% | 70.9% (active)
C[Si](C)(C)C1=C([Si](C)(C)C)C(Cl)(Cl)C1=O | 10% | 32% | 12% | 12% | 17% | 9.35% | 20% | 49% | 72.2% (active) | 6% | 40% | 45.5% | 16% | 33% | 29.2% | 18% | 38% | 32.4%
C(=NCCc1ccccc1)c1ccccc1B1OB(c2ccccc2C=NCCc2ccccc2)OB(c2ccccc2C=NCCc2ccccc2)O1 | 94% (active) | 99% (active) | 99.6% (active) | 93% (active) | 100% (active) | 99.8% (active) | 90% (active) | 99% (active) | 99.7% (active) | 77% (active) | 98% (active) | 99.3% (active) | 79% (active) | 99% (active) | 99.7% (active) | 92% (active) | 99% (active) | 99.5% (active)
CCc1cccc(CC)c1NC(=O)CS | -151% | 93% (active) | 98% (active) | -51% | 94% (active) | 97.7% (active) | -64% | 90% (active) | 61.7% | -72% | 90% (active) | 95.8% (active) | -85% | 92% (active) | 97.8% (active) | -132% | 93% (active) | 98% (active)
NC(=S)N/N=C/c1cn(CCCl)c2ccccc12 | 7% | 30% | 57.5% | -49% | 49% | 19.8% | -17% | 63% | 62.9% | 2% | 59% | 42.9% | -11% | 56% | 24.1% | -32% | 35% | 45.9%
O=C1c2cc(O)ccc2C(=O)c2c1ccc(O)c2O | 11% | 98% (active) | 98.7% (active) | 14% | 99% (active) | 97.2% (active) | 12% | 98% (active) | 96.5% (active) | 12% | 97% (active) | 90.7% (active) | 4% | 98% (active) | 97.8% (active) | 4% | 99% (active) | 98.2% (active)
CN(C)CCNc1ccc2nnn3c4ccc(O)cc4c(=O)c1c23 | 32% | 51% | 12.1% | -3% | -4% | -3.1% | 12% | 23% | -6.05% | 19% | 32% | 25.4% | 18% | 32% | -0.1% | 27% | 15% | 33.8%
CC(=O)N=C1N(/C=C2\C(=O)Oc3ccccc3C2=O)C(=O)/C(=C/c2ccc(Cl)cc2Cl)N1C | 1% | 92% (active) | 91.8% (active) | 11% | 96% (active) | 95% (active) | 7% | 90% (active) | 94.2% (active) | -3% | 91% (active) | 89.8% (active) | 23% | 87% (active) | 93.4% (active) | -4% | 91% (active) | 91.6% (active)
COC(=O)C1=Cc2cc3c(cc2[C@H](c2ccc4c(c2)OCO4)C1C(=O)OC)OCO3 (stereo not given in full) | 2% | 26% | 48.6% | -5% | 20% | 33.9% | 3% | 40% | 47.5% | 0% | 40% | 37% | 26% | 70% (active) | 71.4% (active) | 2% | 23% | 56.8%
CN(Cc1cc(Br)cc(Br)c1O)Cc1c[nH]c2ccccc12 | -1% | 8% | 68.1% | 12% | 31% | 31.1% | 0% | 14% | 86.4% (active) | -2% | 0% | 62.2% | -4% | -1% | 40.9% | 36% | 48% | 74.5% (active)
O=c1c2cc3c(cc2c2cccc4c2n1CCC4)OCO3 | -1% | 44% | 71.2% (active) | 0% | 12% | 23.4% | -4% | 13% | 25.4% | -3% | 6% | 42.4% | 2% | 31% | 20.4% | -2% | 15% | 53.7%
CCCCN(CCCC)/N=C\C1=C2NC(=O)/C(C)=C\C=C/C(OC)C(OC(N)=O)/C(C)=C/C(C)C(O)C(OC)CC(C)CC(=C(OC)C1=O)C2=O (stereo not given) | 2% | 81% (active) | 54.4% | -2% | 87% (active) | 48.4% | -4% | 89% (active) | 47.9% | -8% | 78% (active) | 47.6% | -3% | 32% | 44% | -2% | 80% (active) | 60.5%
Cc1nc(C(N)=S)sc1C(=O)CC(=O)C(=O)Nc1nc2ccccc2[nH]1 | 10% | -9% | -7.35% | 11% | 24% | 23.1% | 13% | -110% | -24.9% | 7% | 3% | 2.85% | 11% | -7% | 1.75% | 12% | 25% | -42.5%
Cc1ccc(S(=O)(=O)/C=C/C(=O)c2ccc3ccccc3c2)cc1 | 83% (active) | 86% (active) | 97.2% (active) | 96% (active) | 95% (active) | 98.4% (active) | 84% (active) | 96% (active) | 95.9% (active) | 20% | 91% (active) | 96.5% (active) | 47% | 96% (active) | 94.5% (active) | 88% (active) | 95% (active) | 97.1% (active)
